Compound activity deposited in PubChem BioAssay by several laboratories.
IDE act: activators of human insulin-degrading enzyme in cells; HEK cells, FAbeta-B cleavage, fluorescence polarization; 0% vehicle, 100% cell-free pure enzyme wells; activation, % at 5.96 µM; 340,000 compounds, 0.073% hits;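 active = activation above the mean of all tested compounds plus 3 SD, set per screening campaign, cut at about 17% in these data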
Target sequence (P14735 whole entry, looked up): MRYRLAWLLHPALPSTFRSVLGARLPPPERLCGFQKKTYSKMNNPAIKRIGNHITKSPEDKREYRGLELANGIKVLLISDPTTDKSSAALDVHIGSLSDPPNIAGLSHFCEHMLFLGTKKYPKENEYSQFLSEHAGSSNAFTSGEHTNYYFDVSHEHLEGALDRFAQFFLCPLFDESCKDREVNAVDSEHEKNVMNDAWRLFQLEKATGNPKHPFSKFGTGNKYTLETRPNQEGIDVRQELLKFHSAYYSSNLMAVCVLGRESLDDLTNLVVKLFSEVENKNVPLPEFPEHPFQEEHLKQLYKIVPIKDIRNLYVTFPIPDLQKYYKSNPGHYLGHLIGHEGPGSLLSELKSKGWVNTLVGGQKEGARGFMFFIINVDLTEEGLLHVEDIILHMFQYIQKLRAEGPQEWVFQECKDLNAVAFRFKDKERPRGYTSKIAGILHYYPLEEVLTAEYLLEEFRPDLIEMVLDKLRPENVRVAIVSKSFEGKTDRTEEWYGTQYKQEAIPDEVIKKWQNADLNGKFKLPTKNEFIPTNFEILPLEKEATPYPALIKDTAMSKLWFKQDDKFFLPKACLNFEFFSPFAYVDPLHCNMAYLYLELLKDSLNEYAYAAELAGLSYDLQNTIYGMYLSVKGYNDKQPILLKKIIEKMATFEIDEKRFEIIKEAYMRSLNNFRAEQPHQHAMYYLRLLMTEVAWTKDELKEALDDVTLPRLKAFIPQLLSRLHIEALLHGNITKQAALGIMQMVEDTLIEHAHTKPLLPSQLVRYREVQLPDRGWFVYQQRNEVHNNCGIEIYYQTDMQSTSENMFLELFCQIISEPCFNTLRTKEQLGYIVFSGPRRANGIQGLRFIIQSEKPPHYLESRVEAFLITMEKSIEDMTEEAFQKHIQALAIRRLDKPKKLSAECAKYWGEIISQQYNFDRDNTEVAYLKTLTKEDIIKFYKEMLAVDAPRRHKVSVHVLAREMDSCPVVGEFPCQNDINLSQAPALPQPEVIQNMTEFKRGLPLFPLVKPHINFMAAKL
MEX-5 binding: C. elegans MEX-5 TCR-2 RNA binding activity; Q9XUB2; MEX-5/FITC-TCR2 RNA binding, fluorescence polarization; active compounds read low; activity score (negative = inhibition of binding), % at 10 µM; 300,000 compounds, 0.38% hits; AID 1832;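 active = inhibition past about -25% in most replicates, and total fluorescence under double the plate's negative control median, limit read from the data; inconclusive = replicates evenly split on the limit, or fluorescence at least double controls; inactive = too little inhibition in most replicates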
MCL1-BIM inh: disrupts human MCL1 binding to BIM-BH3 peptide. inhibition, % at 10.9 µM. 320,000 compounds, 0.68% hits. GST-MCL1 / FITC-Bim-BH3 fluorescence polarization. Q07820;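 active = inhibition above the mean inhibition of all tested compounds plus 3 SD, set per campaign, cut at about 40% in these data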;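 note: higher means more loss of mP so more displacement of Bim peptide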
GLD-1 RNA inh: GLD-1-TGE RNA interaction inhibition (C. elegans); Q17339; purified GLD-1 + fluorescein TGE RNA, fluorescence polarization; inhibition, % at 5.96 µM; 320,000 compounds, 0.44% hits; AID 2280;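 active = percent inhibition above a per-plate cutoff, the plate mean of test compounds plus 3 SD, cut at about 30% in these data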
IDE cell inh: cellular human IDE inhibition | P14735 | HEK cells, FAbetaB cleavage, fluorescence polarization | inhibition, % at 5.59 µM | 320,000 compounds, 0.41% hits;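 active = percent inhibition above the average of all tested compounds plus 3 SD, set per screening campaign, cut at about 16% in these data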;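 note: IDE supplied by intact live HEK cells; FP after avidin binding of uncleaved biotin substrate so inhibition keeps polarization high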
BCLXL inh: Bcl-xL (human) inhibition; 320,000 compounds, 0.7% hits; inhibition, % at 10.9 µM; AID 2129; GST-Bcl-xL / FITC-Bim BH3 peptide fluorescence polarization; Q07817;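 active = inhibition above the mean of all tested compounds plus 3 SD, cutoff set per campaign, cut at about 30% in these data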;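 note: inhibitors lower millipolarization by displacing the labeled peptide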
Bcl-xL conf: counter-screen for MCL1 inhibitors: confirmation of human Bcl-xL inhibitors; shares compounds with MCL1-BIM inh; inhibition, % at 10.9 µM; AID 2166; 1,700 compounds, 54% hits; GST-Bcl-xL / FITC-Bim BH3 peptide FP binding;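 active = inhibition above a cutoff equal to the mean inhibition of all tested compounds plus 3 SD, cut at about 30% in these data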
MCL1 BIM confirm: MCL1-BIM-BH3 interaction inhibition, confirmation; inhibition, % at 10.9 µM; shares compounds with MCL1-BIM inh; 1,700 compounds, 61% hits; GST-MCL1 / FITC-Bim-BH3 fluorescence polarization; AID 2168;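 active = inhibition above the average of all tested compounds plus 3 SD, cut at about 40% in these data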
A number is an active result; - = inactive; ? = inconclusive; . = no result given; + = active, no number; ! = not confirmed by another sample. Only some compounds are listed: those with a hit (about 1.5% of all), similar ones and a draw of the others.

SMILES	IDE act	MEX-5 binding	MCL1-BIM inh	GLD-1 RNA inh	IDE cell inh	BCLXL inh	Bcl-xL conf	MCL1 BIM confirm
C#CCN1C(=O)S/C(=C\c2ccc(N3CCOCC3)cc2C)C1=O	-	?	70.4	-	-	-	120.7	153.2
O=c1[nH]c(S)c(/C=C2\C=Nc3ccccc32)s1	.	-	76.3	45.2	-	76.7	86.0	107.8
N#CC(=C=[N-])C1=C(C#N)C(c2ccccc2F)C([n+]2ccccc2)C(O)(C2CC2)N1 (stereo not given)	-	-	-	-	-	-	.	.
CCOc1ccc(N=C2NC(=O)S/C2=C\c2ccc(N(C)C)cc2)cc1	-	?	80.4	43.0	-	70.4	96.4	112.6
Cc1cccc(N/C=C(\[N+](=O)[O-])S(=O)(=O)c2ccccc2)c1C	-	-	-	-	-	-	.	.
O=C(O)CCCNc1cc(N2CCN(C(=O)c3ccco3)CC2)c2noc3c2c1C(=O)c1ccccc1-3	-	?	156.9	98.6	-	134.8	192.6	163.6
CCn1c(O)c(/C=N/N=C/c2ccccc2)c2ccc(C3=NNC(=O)CC3)cc21	-	-	90.0	-	-	48.8	95.7	109.0
COc1ccccc1CNC(=O)COC(=O)c1cc(C)nc2ccccc12	-	.	.	-	-	.	.	.
CCOC(=O)c1c(C)nsc1NC(=O)C1CCCCC1	-	-	-	-	-	-	.	.
COc1ccc(OC)c2nc3c(cc12)CCC3	-	-	52.9	32.5	-	52.5	-	-
CN1C(=O)c2cccc(NCCCN3C(=O)c4ccccc4C3=O)c2C1=O	-	-	-	-	-	-	.	.
C=CCn1c(=O)[nH]c2nc3cc(N=CN(C)C)c(C)cc3nc2c1=O	-	-50.5	+	181.2	-	+	185.6	+
C/C(CC(=O)Nc1ccccc1C#N)=N\NC(=O)c1ccncc1	-	-	-	-	-	-	.	.
COc1ccc(OC)c(NC(=O)Nc2ccc3c(c2)OCO3)c1	-	-	-	-	-	-	.	.
Cc1ccc2nc(-c3ccc(O)c(O)c3)cn2c1	-	-48.3	40.0	-	-	-	60.6	82.3
CCCCOc1ccc(C2C3CN(C(=O)OCC)CC=C3C(C#N)=C(N)C2(C#N)C#N)cc1OC (stereo not given)	-	-	-	-	-	-	.	.
Cc1ccnc(NC(NC(=O)C(C)C)(C(F)(F)F)C(F)(F)F)c1	-	-	-	-	-	-	.	.
Cc1cc(Br)ccc1NC(=O)C1CCN(C(=O)c2ccco2)CC1	-	-	-	-	-	-	.	.
O=C(CSc1ccc(Cl)cc1)c1ccco1	-	-	63.5	-	-	-	-	75.2
O=C(CN1C(=O)/C(=C/c2ccco2)SC1=S)Nc1ccc(C(=O)O)c(O)c1	-	-27.6	72.9	-	-	-	-	48.3
CCc1ccc2nc(N(CCCN(C)C)C(=O)c3ccc(S(=O)(=O)N4CCCC4)cc3)sc2c1	-	-	43.6	-	-	-	-	-
Cc1ccc(NC(=O)CN2C(=O)C3CC=C(Cl)CC3C2=O)cc1 (stereo not given)	-	-	-	-	-	-	.	.
O=c1[nH]c(C(Cl)Cl)nc2sc3c(c12)CCN(Cc1ccccc1)C3	-	-	102	-	-	78	56	78
CCn1ccnc1CN(C)Cc1nc(CCC(C)C)no1	-	-	-	-	-	-	.	.
CCNc1ccccc1CP(=O)(c1ccccc1)c1ccccc1O (stereo not given)	.	-	+	+	-	+	-	-
SMILES	IDE act	MEX-5 binding	MCL1-BIM inh	GLD-1 RNA inh	IDE cell inh	BCLXL inh	Bcl-xL conf	MCL1 BIM confirm
Cc1sc2nc(COC(=O)c3cccc(OC(F)F)c3)[nH]c(=O)c2c1C	-	-	-	-	-	-	.	.
O=C1CCN(C(=O)CSc2ccc(Cl)cc2)N1	-	-	-	-	-	-	.	.
CCOC(=O)c1c(C)[nH]c(C)c1C(=O)COC(=O)C1CC(=O)N(CCc2ccccc2)C1 (stereo not given)	-	.	.	-	-	.	.	.
O=C(CSc1nnc(NC2CCCCC2)s1)N1CCOCC1	-	.	-	-	-	-	.	.
Cc1cc(Cl)cc2c(N=Nc3ccccc3C(=O)O)c(O)[nH]c12	-	-	-	-	-	-	.	.
CC(C)C[C@H]1C(=O)N2CCC[C@H]2[C@]2(O)O[C@](NC(=O)[C@@H]3C=C4c5cccc6[nH]c(Br)c(c56)CC4N(C)C3)(C(C)C)C(=O)N12 (stereo not given in full)	-	-	110.6	95.1	-	86.7	-	-
CN1C(=O)c2ccccc2NC(=O)[C@]12O[C@@H]2c1cccc(O)c1	-	-44	65	-	-	62	56	69
O=C(N/N=C/c1cccc(F)c1)c1cc(-c2ccco2)nc2ccccc12	-	-	73.6	-	-	-	-	63.6
CCOC(=O)C1CCN(C(=O)c2cc(S(=O)(=O)N3CCOCC3)ccc2C)CC1	-	.	-	-	-	-	.	.
OCC(Cc1ccccc1)Nc1c2ccccc2nc2ccccc12 (stereo not given)	-	-	40.1	-	-	-	-	-
c1ccc2[nH]c3cc4ncnc4cc3nc2c1	-	-81.1	+	+	-	+	+	+
O=C(O)c1cc(-c2ccco2)nc2ccc(Br)cc12	-	-	141!	68!	-	96!	45	89
COc1ccccc1CNC(=O)COC(=O)c1cc(-c2ccco2)nc2ccccc12	-	-	71.8	-	-	-	34.5	71.0
COc1ccc(C2C(C(=O)c3cccs3)=C(O)C(=O)N2c2nnc(C)s2)cc1OC (stereo not given)	-	-59.9	83.5	69.7	-	83.7	128.4	153.7
O=C1/C(=C/c2ccc(O)c([N+](=O)[O-])c2)SC(=S)N1Cc1ccccc1	-	-	-	-	-	-	.	.
N#C/C(=C\c1ccc(N2CCOCC2)o1)c1ccccc1	-	-	-	-	-	-	.	.
O=C(CCc1ccc(S(=O)(=O)N2CCOCC2)cc1)N/N=C/c1ccc(O)c(O)c1O	-	-	46.2	-	-	-	-	58.7
COc1cccc(NC(=O)COC(=O)CCn2c(C)csc2=O)c1	-	-	-	-	-	-	.	.
O=C(Nc1ccc2ccccc2n1)c1ccccc1Cl	-	-	-	-	-	-	.	.
CN(C)CCCN1C(=O)c2cccc3cccc(c23)C1=O	-	-	-	-	-	-	.	.
COc1ccc(C(CNC(=O)Nc2ccc(Cl)cc2)N2CCN(C)CC2)cc1 (stereo not given)	-	-	-	-	-	-	.	.
COc1ccc(S(=O)(=O)N2CCN(CC(=O)NC3CC3)CC2)cc1	-	-	-	-	-	-	.	.
CCCCn1c(-c2ccc(C(C)(C)C)cc2)nc2cc3[nH]c(=O)c(C(C)C)nc3cc21	-	-	-	-	-	-	.	.
Cc1nnc(C)c2c(C)n(-c3ccccc3N)c(C)c12	-	-	94	46	-	96	-	-
